Data from PubChem BioAssay (NCATS).
Results filed as inconclusive are left out. Activity calls are given as the source filed them. Unless noted, calls follow the shape of the dose curve; as a rule, active = well fitted curve in the direction sought with a large enough effect; inconclusive = small, poorly fitted or top-dose-only effect, or another doubt; inactive = no such curve, though single readings can be large; an effect the other way counts as inactive or inconclusive.

How the values were obtained:
[1] = molecular target: Cytochrome P450 1A2 (Homo sapiens) (UniProt P05177); assay: p450-cyp1a2 (AID 410; calls by dose curve;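 also: -100% = full effect of reference inhibitor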)
Cytochrome P450 1A2 (Homo sapiens), sequence (P05177 whole entry, looked up): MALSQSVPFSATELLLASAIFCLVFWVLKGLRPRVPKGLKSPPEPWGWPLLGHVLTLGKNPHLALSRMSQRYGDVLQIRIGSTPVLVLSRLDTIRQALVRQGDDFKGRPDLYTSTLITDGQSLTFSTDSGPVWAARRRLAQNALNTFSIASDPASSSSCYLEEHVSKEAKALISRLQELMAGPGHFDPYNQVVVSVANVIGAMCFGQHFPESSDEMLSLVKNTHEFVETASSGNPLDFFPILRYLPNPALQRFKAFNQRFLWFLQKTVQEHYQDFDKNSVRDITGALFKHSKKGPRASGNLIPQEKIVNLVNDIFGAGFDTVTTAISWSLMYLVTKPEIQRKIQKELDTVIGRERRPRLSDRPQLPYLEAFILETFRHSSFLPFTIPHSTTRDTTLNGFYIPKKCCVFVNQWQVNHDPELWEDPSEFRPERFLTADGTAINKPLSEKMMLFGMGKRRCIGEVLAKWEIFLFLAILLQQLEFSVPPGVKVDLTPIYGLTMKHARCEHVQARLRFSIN
Summary of the method: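 20nM CYP1A2 with 100uM Luciferin-ME (at Km) in 100mM KPO4; compound preincubated 10 min, NADPH regeneration added, 60 min at room temperature. Luciferin quantified by luminescence after detection reagent; normalized to 57 uM furafylline.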

[2] = molecular target: Glucocorticoid receptor (Homo sapiens) (UniProt P04150); assay: GR-GFP Redistribution (AID 450;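 active = compounds whose dose series gives a full or clear partial fitted curve of increased nuclear translocation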; also: potency is read from the fitted curve at half-maximal effect); settings: U2OS GR-GFP nuclear translocation, laser cytometry, 2 h
Glucocorticoid receptor (Homo sapiens), sequence (P04150 whole entry, looked up, the tested form may be a part): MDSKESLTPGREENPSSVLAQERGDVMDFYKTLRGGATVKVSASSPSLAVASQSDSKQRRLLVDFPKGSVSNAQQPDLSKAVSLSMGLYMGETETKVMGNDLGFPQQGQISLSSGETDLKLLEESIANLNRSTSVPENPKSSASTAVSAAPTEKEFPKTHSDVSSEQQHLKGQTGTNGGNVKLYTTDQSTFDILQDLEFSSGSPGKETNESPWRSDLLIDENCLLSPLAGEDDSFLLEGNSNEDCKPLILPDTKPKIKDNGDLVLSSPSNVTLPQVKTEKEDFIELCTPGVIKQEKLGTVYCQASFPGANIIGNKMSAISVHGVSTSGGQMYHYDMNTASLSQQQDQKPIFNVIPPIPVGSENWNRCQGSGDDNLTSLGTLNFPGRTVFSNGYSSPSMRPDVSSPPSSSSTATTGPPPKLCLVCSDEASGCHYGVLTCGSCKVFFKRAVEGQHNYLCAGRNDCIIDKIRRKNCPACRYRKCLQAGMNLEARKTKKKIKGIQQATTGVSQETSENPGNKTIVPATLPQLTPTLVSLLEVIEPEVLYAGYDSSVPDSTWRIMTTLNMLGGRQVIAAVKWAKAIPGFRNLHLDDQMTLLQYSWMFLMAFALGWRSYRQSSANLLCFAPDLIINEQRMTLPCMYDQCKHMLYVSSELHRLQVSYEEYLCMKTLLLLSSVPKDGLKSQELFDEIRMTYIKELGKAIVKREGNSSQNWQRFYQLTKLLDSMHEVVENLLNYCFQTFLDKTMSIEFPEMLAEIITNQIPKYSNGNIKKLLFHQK

[3] = molecular target: Glucocorticoid receptor (Homo sapiens) (UniProt P04150); assay: GR-EFC Redistribution (AID 451; calls by dose curve; also: potency is read from the fitted curve at half-maximal effect); settings: CHO-K1 GR-EFC translocation, beta-gal luminescence, 2 h
Summary of the method: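 CHO-K1 cells expressing nuclear EA and GR-ED fragments of b-gal; compounds titrated up to 46 uM final, 2 h at 37 C. GR nuclear translocation read as complemented b-gal luminescence after 1 h RT detection.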

[4] = molecular target: Mitogen-activated protein kinase 10 (Mus musculus) (UniProt Q61831); assay: JNK3 AlphaScreen Assay (AID 530; active = well fitted curve in either direction with a large enough effect, not every such curve was filed as active;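 also: kinase came from lysate of stimulated human HepG2 cells; signal reports phosphorylation of biotinylated GST-cJun 1-79 at Ser73 with 10 µM ATP; % is scaled to controls: 0 for no effect and ±100 for the full control effect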)
Summary of the method: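 Pre-activated (IL-1β/TNFα) JNK3 in HepG2 lysates phosphorylates biotin-GST-cJun(1-79), 10 uM ATP; anti-phospho-cJun(Ser73) AlphaScreen read at room temperature, pH 7.6 Tris buffer. Compounds pre-incubated 15 min as titrations.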

[5] = molecular target: 3',5'-cyclic-AMP phosphodiesterase 4B (Homo sapiens) (UniProt Q07343); assay: qHTS Assay for Inhibitors of PDE-IV (AID 607; active = well fitted activation curve with a large enough effect in the main read-out, with a control signal flat, not every such curve was filed as active; also: % of control where 0% means no effect)
3',5'-cyclic-AMP phosphodiesterase 4B (Homo sapiens), sequence (Q07343 whole entry, looked up): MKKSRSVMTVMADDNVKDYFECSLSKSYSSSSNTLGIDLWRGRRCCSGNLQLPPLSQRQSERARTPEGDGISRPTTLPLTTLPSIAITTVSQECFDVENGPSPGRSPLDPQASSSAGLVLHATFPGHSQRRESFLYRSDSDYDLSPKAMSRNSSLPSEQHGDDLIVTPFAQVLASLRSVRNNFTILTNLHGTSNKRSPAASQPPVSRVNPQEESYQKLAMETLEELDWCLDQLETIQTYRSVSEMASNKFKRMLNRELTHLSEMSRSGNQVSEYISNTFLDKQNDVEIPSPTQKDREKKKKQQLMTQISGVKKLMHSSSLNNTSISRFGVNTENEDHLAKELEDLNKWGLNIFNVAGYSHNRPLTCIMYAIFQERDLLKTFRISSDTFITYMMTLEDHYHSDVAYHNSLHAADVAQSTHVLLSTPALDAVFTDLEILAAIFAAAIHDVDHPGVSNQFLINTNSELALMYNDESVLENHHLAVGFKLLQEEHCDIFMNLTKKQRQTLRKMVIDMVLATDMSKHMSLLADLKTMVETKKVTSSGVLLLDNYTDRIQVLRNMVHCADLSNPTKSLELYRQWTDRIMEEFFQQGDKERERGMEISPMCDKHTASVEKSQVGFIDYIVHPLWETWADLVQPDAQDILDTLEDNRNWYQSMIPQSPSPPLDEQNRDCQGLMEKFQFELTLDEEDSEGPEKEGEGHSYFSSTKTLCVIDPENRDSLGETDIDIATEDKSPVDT
Summary of the method: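 Cell-based read-out of cAMP via a modified cyclic nucleotide-gated channel and membrane potential dye (535/590 nm) in HEK293 cells expressing PDE4 endogenously. Compounds tested up to 22.9 uM final; 100 uM RO 20-1724 reference.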

[6] = qHTS Assay for Lipid Storage Modulators (AID 1519; calls by dose curve; as to activity change, negative = inhibition: % is scaled to controls: 0 for no effect and ±100 for the full control effect); settings: Drosophila S3 cells, BODIPY lipid droplet/cell ratio, laser cytometry, cells loaded with oleic acid
Summary of the method: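 Cells seeded at 5,000 per well were treated with compounds over a concentration series and loaded with oleic acid (400 uM, as added). Lipid droplet fluorescence (488 nm excitation, 500-530 nm channel) was read by laser-scanning cytometry and normalized to 20 uM Triacsin C.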

[7] = molecular target: Ubiquitin carboxyl-terminal hydrolase 1 (Homo sapiens) (UniProt O94782); assay: Inhibitors of USP1/UAF1: Pilot qHTS (AID 504865);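 also: rhodamine fluorescence freed from ubiquitin-rhodamine substrate followed over time; top concentration of the series differs between compounds; % is scaled to controls: 0 for no effect and ±100 for the full control effect; nearly all actives have a fitted effect of over 35% in size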
Ubiquitin carboxyl-terminal hydrolase 1 (Homo sapiens), sequence (O94782 whole entry, looked up): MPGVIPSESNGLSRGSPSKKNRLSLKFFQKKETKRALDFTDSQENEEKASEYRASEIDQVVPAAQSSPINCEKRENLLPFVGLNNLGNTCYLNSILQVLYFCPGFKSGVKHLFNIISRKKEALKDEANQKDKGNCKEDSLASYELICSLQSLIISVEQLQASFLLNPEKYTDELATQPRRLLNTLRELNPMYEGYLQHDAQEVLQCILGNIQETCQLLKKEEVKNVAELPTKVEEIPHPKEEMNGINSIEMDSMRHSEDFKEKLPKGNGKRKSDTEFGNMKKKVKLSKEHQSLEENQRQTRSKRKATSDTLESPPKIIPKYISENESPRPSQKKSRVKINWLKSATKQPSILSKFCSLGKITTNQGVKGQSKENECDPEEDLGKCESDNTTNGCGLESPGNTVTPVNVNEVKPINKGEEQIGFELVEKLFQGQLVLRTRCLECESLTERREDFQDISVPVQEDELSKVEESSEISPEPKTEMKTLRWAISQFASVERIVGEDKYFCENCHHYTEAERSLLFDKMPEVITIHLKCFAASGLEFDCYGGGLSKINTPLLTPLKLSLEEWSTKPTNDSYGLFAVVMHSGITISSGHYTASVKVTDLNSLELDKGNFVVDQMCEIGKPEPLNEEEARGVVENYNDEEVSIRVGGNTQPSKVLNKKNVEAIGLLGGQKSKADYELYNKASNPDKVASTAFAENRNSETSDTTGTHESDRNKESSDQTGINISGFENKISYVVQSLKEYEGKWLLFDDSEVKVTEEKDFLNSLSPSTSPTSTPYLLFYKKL
Summary of the method: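 Kinetic fluorescence assay: 1nM USP1/UAF1, 15 min compound preincubation, then 150nM Ub-Rho; 480/540 nm.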

[8] = molecular target: DNA dC->dU-editing enzyme APOBEC-3G (Homo sapiens) (UniProt Q9HC16); assay: qHTS for inhibitors of Vif-A3G interactions: Validation (AID 588379); also: 0% is about no effect
DNA dC->dU-editing enzyme APOBEC-3G (Homo sapiens), sequence (Q9HC16 whole entry, looked up): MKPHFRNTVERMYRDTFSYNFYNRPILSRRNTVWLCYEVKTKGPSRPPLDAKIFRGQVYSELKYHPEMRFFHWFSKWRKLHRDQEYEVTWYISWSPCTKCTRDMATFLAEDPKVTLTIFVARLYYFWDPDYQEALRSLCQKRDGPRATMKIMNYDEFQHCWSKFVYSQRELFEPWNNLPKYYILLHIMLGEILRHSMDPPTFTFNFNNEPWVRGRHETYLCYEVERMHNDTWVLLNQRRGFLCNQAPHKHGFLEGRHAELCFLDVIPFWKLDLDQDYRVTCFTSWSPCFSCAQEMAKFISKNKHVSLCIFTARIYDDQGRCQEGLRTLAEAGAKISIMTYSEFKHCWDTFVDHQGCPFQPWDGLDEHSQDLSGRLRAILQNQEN
Summary of the method: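 HeLa cells stably expressing Vif and A3G-eYFP, 700 cells/well, incubated overnight at 37 deg C, then exposed to compound overnight at 37 deg C. Inhibition of Vif-mediated degradation read as increased yellow fluorescence (Ex 488/Em 500-530) by laser-scanning cytometry.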

[9] = system: Zika virus NS2B-NS3 protease; assay: Primary screen GU AMC qHTS for Zika virus inhibitors (AID 1347154);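 also: 0% = no-inhibitor control and -100% = no-enzyme control; nearly all actives have a fitted effect of over 70% in size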
Summary of the method: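 Unlinked Zika NS2B hydrophilic domain–NS3 protease complex at 25 nM in 10 mM Tris-HCl pH 8.0, 0.01% Tween 20, with an AMC peptide substrate. Fluorescence change (340/450 nm) over 15 min at room temperature, normalized to controls, fitted to 4-parameter Hill.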

[10] = Counterscreen qHTS for small molecule stabilizers of the endoplasmic reticulum resident proteome: GLuc-NoTag assay (AID 1508627);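 also: SH-SY5Y cells given compound then 100 nM thapsigargin to empty ER calcium; 0% = thapsigargin alone and -100% = DMSO vehicle control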
Summary of the method: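 SH-SY5Y cells stably expressing constitutively secreted GLuc without SERCaMP tag, exposed to compound for 19 hr, then to 100 nM thapsigargin for 4 hr at 37C. Medium luciferase was read by coelenterazine luminescence without lysis.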

[11] = Confirmatory qHTS for small molecule stabilizers of the endoplasmic reticulum resident proteome: Secreted ER Calcium Modulated Protein (SERCaMP) assay (AID 1508628); also: potency is read from the fitted curve at half-maximal effect; nearly all actives have a fitted effect of over 40% in size
Summary of the method: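 SH-SY5Y cells stably expressing GLuc-SERCaMP, treated 16 h with compound (primary 1.53, 7.67, 38.3 uM; confirmation 11 concentrations, up to 76.6 uM), then 100 nM thapsigargin for 4 h. Secreted Gaussia luciferase in medium read by coelenterazine luminescence.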

[12] = Cell Viability qHTS for small molecule stabilizers of the endoplasmic reticulum resident proteome (AID 1508629); settings: cell viability counter-screen, 100 nM thapsigargin for final 4 h;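 also: human SH-SY5Y neuroblastoma cells carrying the GLuc-SERCaMP reporter; compound exposure about 46 h in total before the viability read; % is scaled to controls: 0 for no effect and ±100 for the full control effect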

COc1ccc(NS(=O)(=O)c2ccc(I)cc2)cc1N1CCN(C)CC1
active: Potency [11] 7.94 µM
28.9%: max response ([6]; measured here: lipid channel max response)
inactive: Potency [1] | Potency [2] > 46 µM | Potency [3] > 46 µM | Potency [4] | Potency [5] | activity change, negative = inhibition ([6]; at 57.5 µM (top of the series)) 12.5% | Potency [7] | Potency [8] | Potency [9] | Potency [10] | max response [12] -15.1%
18.9%: max response ([6]; measured here: cell count channel max response)
